Assay outcomes: PubChem BioAssay, National Center for Advancing Translational Sciences (NCATS)
BRCA1 expr up: activators of BRCA1 expression | actives 1.1% (n = 380,000) | Potency, µM (top dose mostly 46.1 µM), hits mostly activators | MCF7-BRCA1-FFLuc reporter, luminescence, 48 h; response scale: scaled: vehicle 0%, 10 µM genistein 100%; note: nearly all actives have a fitted effect of over 80% in size
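Using MCF7 cells harboring a BRCA1 firefly luciferase reporter, plated 2 h before compound pinning, the screen measured luminescence after 48 h incubation. Responses were normalized to DMSO and 10 microM genistein, then fitted for concentration-effect.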
IL-2 act: activates IL-2 in a cell-based reporter assay; AID 652025; activation, % (series mostly up to about 46 µM); IL-2 activation reporter assay, cell-based qHTS; stimulated with anti-CD3/CD4/CD28 beads; in transgenic mouse T cells; actives 0.065% (n = 360,000); in the data active = activation above about 50%; inconclusive = mostly about 30% to 49%
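Unstimulated transgenic mouse T cells; 60-min compound exposure; bead-based TCR/CD4/CD28 stimulation; 18 h culture, 37 degrees C; dual fluorescence (EGFP, DsRed) plate cytometry.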
ELG1 repair inh: ELG1-dependent DNA repair inhibition | HEK293T ELG1-luciferase reporter, luminescence, 16 h; DNA damage induced by 5-fluorouridine | Potency, µM (series often up to 46.1 µM), usual class: inhibitors | actives 2.3% (n = 330,000) | AID 504467; note: nearly all actives have a fitted effect of over 55% in size
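In this reporter screen, reduction of luminescence relative to DMSO vehicle indicated activity. Compounds and 5-fluorouridine were added together to 2,000 cells per well, incubated for 16 hr at 37 °C, then developed with ONE-Glo.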
Nrf2 ARE act: Nrf2 pathway activation | AREc32 ARE-luciferase reporter (MCF7-derived line), luminescence, 24 h | Potency, µM (top dose mostly 46.1 µM), most hits filed as activators | actives 0.31% (n = 410,000); note: nearly all actives have a fitted effect of over 65% in size
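For detection, Steady-Glo was added and plates sat 30 min at RT; before that, AREc32_Fluc cells grown overnight in OPTI-MEM/5% FBS had been treated with 23 nL compound for 24 hr at 37 deg C.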
ELG1 FLuc counter: luciferase inhibition in cell-free luciferin readout for ELG1 hits | actives 3% (n = 350) | cell-free firefly luciferase luminescence counter-screen, ViewLux | shares compounds with ELG1 repair inh | Potency, µM (top dose mostly 46.1 µM), actives largely listed as inhibitors
ELG1 Luc conf: human ELG1 repair inhibition, luciferase-tagged ELG1 confirmation | shares compounds with ELG1 repair inh | HEK293T ELG1-luciferase levels, luminescence; cells co-treated with 5-fluorouridine | Potency, µM (top dose mostly 46.1 µM), usual class: inhibitors | actives 68% (n = 670); note: nearly all actives have a fitted effect of over 55% in size
Target sequence (Q96QE3 whole entry, looked up): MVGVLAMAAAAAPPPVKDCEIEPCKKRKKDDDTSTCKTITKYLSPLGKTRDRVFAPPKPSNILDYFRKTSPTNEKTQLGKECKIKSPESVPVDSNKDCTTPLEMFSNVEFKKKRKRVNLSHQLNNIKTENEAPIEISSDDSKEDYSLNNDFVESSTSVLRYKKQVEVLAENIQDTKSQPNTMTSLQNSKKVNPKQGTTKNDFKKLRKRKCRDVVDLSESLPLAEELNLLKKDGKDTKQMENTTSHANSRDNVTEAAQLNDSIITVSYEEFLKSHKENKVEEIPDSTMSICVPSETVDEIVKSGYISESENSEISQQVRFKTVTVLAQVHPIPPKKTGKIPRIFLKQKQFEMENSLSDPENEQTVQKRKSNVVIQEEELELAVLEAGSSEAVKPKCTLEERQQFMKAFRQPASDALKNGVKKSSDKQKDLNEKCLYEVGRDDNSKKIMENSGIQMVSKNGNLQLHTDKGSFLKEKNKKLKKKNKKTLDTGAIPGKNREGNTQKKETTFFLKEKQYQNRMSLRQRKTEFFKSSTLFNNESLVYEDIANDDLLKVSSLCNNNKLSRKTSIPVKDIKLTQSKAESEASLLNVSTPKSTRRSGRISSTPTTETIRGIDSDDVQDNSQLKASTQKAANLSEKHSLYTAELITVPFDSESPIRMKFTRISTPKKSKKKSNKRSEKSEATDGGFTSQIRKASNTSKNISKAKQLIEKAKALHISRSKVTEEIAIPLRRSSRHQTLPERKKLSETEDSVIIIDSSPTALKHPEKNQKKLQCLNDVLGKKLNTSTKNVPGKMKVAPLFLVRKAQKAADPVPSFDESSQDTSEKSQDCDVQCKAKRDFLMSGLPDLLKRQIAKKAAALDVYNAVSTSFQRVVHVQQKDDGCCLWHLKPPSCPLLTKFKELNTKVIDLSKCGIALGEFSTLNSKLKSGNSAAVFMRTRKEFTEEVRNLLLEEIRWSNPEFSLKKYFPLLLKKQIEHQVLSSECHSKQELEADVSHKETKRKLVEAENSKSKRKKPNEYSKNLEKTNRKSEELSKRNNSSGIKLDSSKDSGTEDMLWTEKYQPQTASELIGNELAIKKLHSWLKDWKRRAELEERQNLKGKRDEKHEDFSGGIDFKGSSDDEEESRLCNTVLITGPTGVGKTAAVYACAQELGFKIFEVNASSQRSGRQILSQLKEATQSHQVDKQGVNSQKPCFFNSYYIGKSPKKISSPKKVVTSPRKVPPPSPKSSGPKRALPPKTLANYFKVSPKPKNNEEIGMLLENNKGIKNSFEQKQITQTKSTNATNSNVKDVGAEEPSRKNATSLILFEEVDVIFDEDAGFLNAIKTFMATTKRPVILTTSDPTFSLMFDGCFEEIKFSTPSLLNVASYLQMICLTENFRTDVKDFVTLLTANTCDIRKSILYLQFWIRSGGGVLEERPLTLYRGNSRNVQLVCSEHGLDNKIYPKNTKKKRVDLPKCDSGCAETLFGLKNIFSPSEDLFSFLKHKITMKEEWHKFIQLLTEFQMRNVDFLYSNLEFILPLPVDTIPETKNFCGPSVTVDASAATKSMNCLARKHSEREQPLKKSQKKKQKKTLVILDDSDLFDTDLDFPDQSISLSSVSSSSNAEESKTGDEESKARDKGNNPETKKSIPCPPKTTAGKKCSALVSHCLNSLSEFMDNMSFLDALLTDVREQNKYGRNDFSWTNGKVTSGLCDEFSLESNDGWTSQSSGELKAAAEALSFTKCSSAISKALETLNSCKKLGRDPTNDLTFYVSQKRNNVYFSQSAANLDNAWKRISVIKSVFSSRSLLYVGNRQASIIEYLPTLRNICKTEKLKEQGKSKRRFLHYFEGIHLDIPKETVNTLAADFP
ELG1 MMS Luc: MMS-stimulated human ELG1 repair inhibition, confirmed. shares compounds with ELG1 repair inh. HEK293T luciferase-tagged ELG1 level, MMS stimulated. Potency, µM (highest dose often 46.1 µM), hits mostly inhibitors. actives 53% (n = 670). AID 624249; note: nearly all actives have a fitted effect of over 60% in size
ELG1 5-FU: confirmation of ELG1 repair inhibitors: viability with 5FU | shares compounds with ELG1 repair inh | cell viability with 5-FU, ELG1-dependent repair | Potency, µM (highest dose often 46.1 µM), usual class: cytotoxic | 670 tested, under 10 active | AID 624250;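 note: ELG1-luc HEK293T cells cotreated with 5-fluorouridine at 10 µM final; viability measured 16 h after compound addition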
ELG1 MMS cell: confirmation of ELG1 repair inhibitors: viability with MMS; actives 33% (n = 670); Cell viability with MMS, ELG1-dependent DNA repair; Potency, µM (series often up to 46.1 µM), usual class: cytotoxic; shares compounds with ELG1 repair inh;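 note: ELG1-luc HEK293T cells co-treated with 10 µM MMS; viability read 16 h after compound addition; nearly all actives have a fitted effect of over 60% in size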
ELG1 unstim viab: counter-screen for ELG1 repair inhibitors: unstimulated cell viability; cell viability counter-screen, unstimulated, luminescence; actives 8% (n = 900); Potency, µM (top dose mostly 45.9 µM), usual class: cytotoxic; shares compounds with ELG1 repair inh; AID 624252;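 note: compound exposure lasted 16 hours before reading; nearly all actives have a fitted effect of over 55% in size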
FLuc enzyme: inhibits purified firefly luciferase, counter-screen for ELG1 hits; actives 10% (n = 350); purified firefly luciferase, luminescence counter-screen; shares compounds with ELG1 repair inh; Potency, µM (top dose mostly 57.5 µM), usual class: inhibitors
Of the large screens only hits and unclear results are named; the others gave an inactive call (follow-up assays come after a bar, where shown). Sampled rows, rich in hits. Any-hit rate of the full collection: about 3.1%. Unless noted, calls come from the whole dose curve; as a rule, active = well fitted curve in the direction sought with a large enough effect; inconclusive = small, poorly fitted or top-dose-only effect, or another doubt; inactive = no such curve, though single readings can be large; an effect the other way counts as inactive or inconclusive.

O=C(c1cccc(Cl)c1)N(Cc1cccc(F)c1)C1CCS(=O)(=O)C1 (centres undefined)	none (no result: BRCA1 expr up, IL-2 act, ELG1 repair inh)
CCc1ccc(S(=O)(=O)c2nnn3c2nc(Nc2ccc(F)cc2)c2cc(Cl)ccc23)cc1	none (no result: BRCA1 expr up, IL-2 act, ELG1 repair inh)
COC(=O)c1oc2ccc(OC)cc2c1N	BRCA1 expr up inconclusive, ELG1 repair inh inconclusive
CC(=O)N1CCc2cc(S(=O)(=O)CCC(=O)N3CCc4ccccc4C3)ccc21	none
Cc1cccc(-c2nnc(SCc3cc(=O)c4cccc(Cl)c4[nH]3)n2C)c1	none (no result: BRCA1 expr up, IL-2 act, ELG1 repair inh)
O=C(O)c1cccc(N/N=C/c2sc(N3CCOCC3)nc2-c2ccccc2)c1	ELG1 repair inh inconclusive
Cc1c(C)c2ccc(OCC(=O)N3CCN(C(=O)C4COc5ccccc5O4)CC3)cc2oc1=O (centres undefined)	ELG1 repair inh 1.83µM | ELG1 Luc conf 3.97µM | ELG1 MMS Luc inactive | ELG1 5-FU inconclusive | ELG1 MMS cell inactive | ELG1 unstim viab inconclusive
CCCCCCC[C@@H](C/C=C/CCC(=O)N(C)C/C(=C/Cl)C/C(=C\C(=O)N1CC(OC)=CC1=O)OC)OC	ELG1 repair inh inconclusive | ELG1 unstim viab inconclusive
CC(Sc1nc(N2CCOCC2)c2c(c1C#N)CC(C)(C)OC2)C(=O)Nc1ccccc1 (centres undefined)	ELG1 repair inh 2.91µM | ELG1 FLuc counter inactive | ELG1 Luc conf 1.77µM | ELG1 MMS Luc inactive | ELG1 5-FU inconclusive | ELG1 MMS cell inconclusive | ELG1 unstim viab inactive | FLuc enzyme inactive
COc1ccc(C(=O)Nc2cc3c(cc2N2CCCCC2)n(C)c(=O)n3C)cc1OC	none | ELG1 FLuc counter inactive | ELG1 Luc conf inconclusive | ELG1 MMS Luc inactive | ELG1 5-FU inconclusive | ELG1 MMS cell inactive | ELG1 unstim viab inactive | FLuc enzyme inactive
COc1ccc(CNC(=O)C2CCN(S(=O)(=O)c3ccc4c(ccn4C)c3)CC2)cc1	none (no result: IL-2 act, ELG1 repair inh)
O=C(N/N=C/c1sc(N2CCOCC2)nc1-c1ccccc1)c1cccc(S(=O)(=O)N2CCOCC2)c1	ELG1 repair inh 4.6µM | ELG1 Luc conf 4µM | ELG1 MMS Luc 6.3µM | ELG1 5-FU inactive | ELG1 MMS cell inconclusive | ELG1 unstim viab inconclusive
CCOc1ccc(-n2cc(C(=O)Nc3cccc(OC)c3)c3cc(OC)c(OC)cc3c2=O)cc1	ELG1 repair inh inconclusive | ELG1 FLuc counter inactive | ELG1 Luc conf 11.2µM | ELG1 MMS Luc 25µM | ELG1 5-FU inconclusive | ELG1 MMS cell inactive | ELG1 unstim viab inactive | FLuc enzyme inactive
COc1cc(C)c(CN2CCN(CC(=O)Nc3ccccc3C(=O)NC3CC3)CC2)cc1OC	ELG1 repair inh 3.7µM | ELG1 Luc conf 4µM | ELG1 MMS Luc 28µM | ELG1 5-FU inconclusive | ELG1 MMS cell inactive | ELG1 unstim viab inactive
CCc1ccccc1OCC(=O)Nc1cc(S(=O)(=O)N2CCOCC2)ccc1N1CCCCC1	ELG1 repair inh inconclusive
O=C(NC1CCN(Cc2ccccc2)CC1)c1ccccc1	none
COc1ccc(N2CCN(C(=O)c3ccc4c(=O)n(CCc5ccc(OC)c(OC)c5)c(=O)[nH]c4c3)CC2)cc1	ELG1 repair inh 1.8µM | ELG1 Luc conf 16µM | ELG1 MMS Luc 13µM | ELG1 5-FU inactive | ELG1 MMS cell inconclusive | ELG1 unstim viab inconclusive
Cc1c(Cc2ccccc2)c(=O)oc2cc(OCC(=O)N3CCC(C(N)=O)CC3)ccc12	ELG1 repair inh 0.82µM | ELG1 FLuc counter inactive | ELG1 Luc conf inconclusive | ELG1 MMS Luc 28.1µM | ELG1 5-FU inconclusive | ELG1 MMS cell 25µM | ELG1 unstim viab inactive | FLuc enzyme inconclusive
CCOC(=O)C1=C(COC(=O)CCOc2ccc(OC)cc2)NC(=O)NC1C (centres undefined)	none
COc1cc2c(C#CCCO)c(-c3ccsc3)oc(=O)c2cc1OC	ELG1 repair inh inconclusive | ELG1 FLuc counter inactive | ELG1 Luc conf 6.3µM | ELG1 MMS Luc 7.9µM | ELG1 5-FU inactive | ELG1 MMS cell inactive | ELG1 unstim viab inconclusive | FLuc enzyme inactive
Cc1ccc(-c2cc(C(=O)Nc3c(C(=O)c4ccc(C)c(F)c4)oc4ccccc34)no2)cc1	none (no result: IL-2 act, ELG1 repair inh)
CC(=O)Nc1ccc(NC(=O)COC(=O)c2cc([N+](=O)[O-])ccc2N2CCOCC2)cc1	none
CC1(C)Cc2c(c(N3CCOCC3)nc3sc4c(=O)[nH]cnc4c23)CS1	none | ELG1 FLuc counter inactive | ELG1 Luc conf 14.1µM | ELG1 MMS Luc inactive | ELG1 5-FU inconclusive | ELG1 MMS cell inactive | ELG1 unstim viab inactive | FLuc enzyme inactive
CCC(C)NC(=O)c1ccc2nc(-c3ccc(OC)c(OC)c3)c(-c3ccc(OC)c(OC)c3)nc2c1 (centres undefined)	ELG1 repair inh 0.52µM | ELG1 FLuc counter inactive | ELG1 Luc conf 1.6µM | ELG1 MMS Luc inactive | ELG1 5-FU inconclusive | ELG1 MMS cell inactive | ELG1 unstim viab inconclusive | FLuc enzyme inactive
COc1ccc(OC)c(CNC(=O)c2nn(C)c3c2CS(=O)(=O)c2ccccc2-3)c1	ELG1 repair inh 3.3µM | ELG1 Luc conf 11µM | ELG1 MMS Luc inactive | ELG1 5-FU inactive | ELG1 MMS cell inactive | ELG1 unstim viab inconclusive
Fc1ccc(-n2ncc3c(N4CCC(Cc5ccccc5)CC4)ncnc32)cc1	none (no result: BRCA1 expr up, IL-2 act, ELG1 repair inh)
Cc1ccc(NC(=S)NC(CO)C(O)c2ccc([N+](=O)[O-])cc2)cc1 (centres undefined)	none
CCn1c(SCC(=O)N2CC(C)OC(C)C2)nc2c([nH]c3ccccc32)c1=O (centres undefined)	ELG1 repair inh 3.26µM | ELG1 Luc conf 9.96µM | ELG1 MMS Luc inactive | ELG1 5-FU inconclusive | ELG1 MMS cell inactive | ELG1 unstim viab inactive
COc1ccc(Cn2ccnc2SCC(=O)Nc2cc(C(F)(F)F)ccc2Cl)cc1	none (no result: BRCA1 expr up, IL-2 act, ELG1 repair inh)
N=c1c2c(n(Cc3ccc(Br)cc3)c3c1CCC3)CCCC2	none
